# Experimental data taken from PubChem BioAssay.
# Calls of active or inactive are those of the source.
# What was measured:
# [1] = binders of probe aFSTL3 on microarray, primary screen, stem cell growth factor project, biochemical, small-molecule microarray, fluorescence 635/667 (AID 1064); details: higher = more signal;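 also: measures binding of the biotinylated anti-FSTL3 antibody to printed compounds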
# [2] = binders from COS7 lysate, DM2A8 probe, primary screen, torsin A project, cell lysate, small-molecule microarray, fluorescence 635/667 (AID 1065); details: higher = more signal, COS7 lysate expressing mutant human TOR1A
# [3] = binders of probe aFGF2 on microarray, primary screen, stem cell growth factor project, biochemical, small-molecule microarray, fluorescence 635/667 (AID 1067); details: higher = more signal;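 also: measures binding of biotinylated aFGF2 protein to printed compounds on slides; z-score merges feature fluorescence and signal-to-noise across triplicate slides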
# [4] = binders of probe aFGF10 on microarray, primary screen, stem cell growth factor project, biochemical, small-molecule microarray, fluorescence 635/667 (AID 1071); details: higher = more signal;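 also: score merges 667 nm spot intensity and signal to noise from triplicate slides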
# [5] = molecular target: Neurogenic locus notch homolog protein 2 (Homo sapiens) (UniProt Q04721); assay: Notch2 binders on small-molecule microarrays, primary screen, biochemical, small-molecule microarray, 635 nm fluorescence, stem cell growth factors (AID 1073); details: Notch2 binding, higher = more signal
# Chain of Neurogenic locus notch homolog protein 2 (Homo sapiens) (Q04721 whole entry, looked up, canonical isoform): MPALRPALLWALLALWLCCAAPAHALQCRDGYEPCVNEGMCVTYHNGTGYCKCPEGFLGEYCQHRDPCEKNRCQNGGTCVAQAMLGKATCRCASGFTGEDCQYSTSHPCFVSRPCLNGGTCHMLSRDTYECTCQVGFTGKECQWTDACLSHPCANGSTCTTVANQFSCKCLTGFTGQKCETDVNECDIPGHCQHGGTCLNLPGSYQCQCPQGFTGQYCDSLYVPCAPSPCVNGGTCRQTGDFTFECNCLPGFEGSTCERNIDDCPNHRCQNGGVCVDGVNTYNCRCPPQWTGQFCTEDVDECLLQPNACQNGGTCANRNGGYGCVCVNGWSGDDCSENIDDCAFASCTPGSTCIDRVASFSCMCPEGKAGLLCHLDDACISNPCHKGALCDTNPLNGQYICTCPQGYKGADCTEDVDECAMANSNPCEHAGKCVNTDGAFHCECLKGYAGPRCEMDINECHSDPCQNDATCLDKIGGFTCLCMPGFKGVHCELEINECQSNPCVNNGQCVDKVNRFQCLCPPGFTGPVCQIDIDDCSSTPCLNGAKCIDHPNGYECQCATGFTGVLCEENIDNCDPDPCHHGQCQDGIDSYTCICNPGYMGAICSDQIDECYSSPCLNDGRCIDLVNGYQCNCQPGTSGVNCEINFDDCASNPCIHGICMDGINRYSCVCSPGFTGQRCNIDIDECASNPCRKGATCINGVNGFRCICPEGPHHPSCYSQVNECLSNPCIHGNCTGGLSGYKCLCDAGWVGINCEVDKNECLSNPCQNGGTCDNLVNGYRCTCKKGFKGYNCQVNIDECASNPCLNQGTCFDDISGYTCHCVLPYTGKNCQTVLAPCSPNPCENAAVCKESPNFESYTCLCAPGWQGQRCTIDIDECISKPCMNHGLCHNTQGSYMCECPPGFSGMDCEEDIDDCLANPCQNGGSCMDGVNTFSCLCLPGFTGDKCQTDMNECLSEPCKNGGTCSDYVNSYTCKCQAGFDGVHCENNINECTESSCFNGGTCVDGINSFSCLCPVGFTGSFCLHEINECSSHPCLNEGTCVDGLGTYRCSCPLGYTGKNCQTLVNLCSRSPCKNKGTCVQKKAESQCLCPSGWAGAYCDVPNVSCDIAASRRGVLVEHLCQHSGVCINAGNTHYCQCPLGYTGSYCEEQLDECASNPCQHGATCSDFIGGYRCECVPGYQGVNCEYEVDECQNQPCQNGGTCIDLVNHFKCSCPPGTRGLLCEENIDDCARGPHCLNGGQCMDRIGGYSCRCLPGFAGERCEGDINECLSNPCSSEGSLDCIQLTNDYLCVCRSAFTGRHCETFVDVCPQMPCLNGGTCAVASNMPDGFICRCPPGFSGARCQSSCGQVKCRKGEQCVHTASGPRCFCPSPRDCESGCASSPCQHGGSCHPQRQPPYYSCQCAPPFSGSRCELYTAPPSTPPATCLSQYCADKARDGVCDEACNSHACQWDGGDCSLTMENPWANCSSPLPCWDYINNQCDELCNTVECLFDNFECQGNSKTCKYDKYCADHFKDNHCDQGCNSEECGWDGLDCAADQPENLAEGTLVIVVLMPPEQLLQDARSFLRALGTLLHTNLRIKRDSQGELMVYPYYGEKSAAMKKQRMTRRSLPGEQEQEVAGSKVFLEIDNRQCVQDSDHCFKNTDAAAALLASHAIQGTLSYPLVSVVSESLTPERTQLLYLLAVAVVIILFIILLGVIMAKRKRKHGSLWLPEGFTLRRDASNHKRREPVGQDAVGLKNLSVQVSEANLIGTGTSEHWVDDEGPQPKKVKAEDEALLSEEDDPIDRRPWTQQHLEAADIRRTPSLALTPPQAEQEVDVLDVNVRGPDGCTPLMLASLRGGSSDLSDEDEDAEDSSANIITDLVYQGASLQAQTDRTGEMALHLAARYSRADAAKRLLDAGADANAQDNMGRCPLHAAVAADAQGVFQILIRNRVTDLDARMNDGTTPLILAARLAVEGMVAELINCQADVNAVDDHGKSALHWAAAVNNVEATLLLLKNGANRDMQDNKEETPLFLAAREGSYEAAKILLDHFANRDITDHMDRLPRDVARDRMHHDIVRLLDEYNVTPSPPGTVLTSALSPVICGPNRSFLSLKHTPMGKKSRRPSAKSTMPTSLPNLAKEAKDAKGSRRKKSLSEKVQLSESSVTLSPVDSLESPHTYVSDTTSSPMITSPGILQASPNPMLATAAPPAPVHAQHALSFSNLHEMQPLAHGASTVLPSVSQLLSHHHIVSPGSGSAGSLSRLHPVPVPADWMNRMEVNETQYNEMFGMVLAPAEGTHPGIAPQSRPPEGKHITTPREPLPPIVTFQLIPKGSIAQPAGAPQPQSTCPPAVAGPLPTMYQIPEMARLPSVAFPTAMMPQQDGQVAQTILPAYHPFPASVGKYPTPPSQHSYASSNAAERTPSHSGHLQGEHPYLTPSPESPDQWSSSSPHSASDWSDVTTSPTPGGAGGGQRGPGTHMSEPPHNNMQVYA
# [6] = molecular target: Pro-neuregulin-1, membrane-bound isoform (Homo sapiens) (UniProt Q02297); assay: NRG1 binders on small-molecule microarrays, primary screen, psychiatric disease protein project, biochemical, small-molecule microarray, fluorescence 635/667 (AID 1075); details: NRG1 binding, 635 nm fluorescence, higher = more signal;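 also: score combines 667 nm spot fluorescence with signal to noise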
# Chain of Pro-neuregulin-1, membrane-bound isoform (Homo sapiens) (Q02297 whole entry, looked up, the tested form may be a part, canonical isoform): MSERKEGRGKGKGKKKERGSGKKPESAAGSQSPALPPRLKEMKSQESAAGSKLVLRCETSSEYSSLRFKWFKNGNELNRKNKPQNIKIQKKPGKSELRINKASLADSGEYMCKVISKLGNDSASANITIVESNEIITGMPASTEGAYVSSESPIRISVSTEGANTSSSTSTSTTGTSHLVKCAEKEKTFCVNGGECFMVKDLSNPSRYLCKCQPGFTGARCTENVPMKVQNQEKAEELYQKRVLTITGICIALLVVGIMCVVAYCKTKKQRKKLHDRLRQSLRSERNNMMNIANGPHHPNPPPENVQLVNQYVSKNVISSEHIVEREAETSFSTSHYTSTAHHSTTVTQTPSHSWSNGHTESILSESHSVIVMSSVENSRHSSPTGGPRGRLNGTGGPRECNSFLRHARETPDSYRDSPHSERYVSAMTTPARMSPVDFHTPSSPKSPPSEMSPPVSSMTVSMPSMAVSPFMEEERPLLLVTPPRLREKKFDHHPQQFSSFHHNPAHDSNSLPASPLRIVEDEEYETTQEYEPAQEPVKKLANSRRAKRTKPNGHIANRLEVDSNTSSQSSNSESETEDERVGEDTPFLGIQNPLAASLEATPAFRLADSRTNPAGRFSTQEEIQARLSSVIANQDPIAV
# [7] = tested on: Neuregulin-1 EGF-like domain; assay: binders of neuregulin-1 EGF-like domain, primary screen, biochemical, small-molecule microarray, 635 nm fluorescence (AID 1081); details: small-molecule microarray binding, higher = more signal;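 also: binding of the protein to compounds printed on small-molecule microarray slides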
# [8] = FRG1 promoter luciferase signal modulators, primary screen, FRG1 inhibition for FSHD, cell-based, C2C12 myotubes, firefly/Renilla luciferase, luminescence (AID 1084); details: higher = more signal, called active from +8 up or from −8 down
# [9] = binders of probe aFST on microarray, primary screen, stem cell growth factor project, biochemical, small-molecule microarray, fluorescence 635/667 (AID 1086); details: higher = more signal;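 also: score merges 667 nm fluorescence with signal-to-noise of each printed compound spot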
# [10] = binders of probe aHhip on microarray, primary screen, stem cell growth factor project, biochemical, small-molecule microarray, fluorescence 635/667 (AID 1087); details: higher = more signal;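 also: score merges spot fluorescence at 667nm with spot signal to noise ratio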
Compound,composite z-score [1],composite z-score [2],composite z-score [3],composite z-score [4],composite z-score [5],composite z-score [6],composite z-score [7],z-score [8],composite z-score [9],composite z-score [10]
[N-]=[N+]=Nc1ccccc1C[C@@]1(C(=O)O)N=C(c2ccc(OCCCO)cc2)O[C@@H]1c1ccccc1,0.0693,-0.518,0.0248,0.303,1.35,1.75,1.24,0.835 (inactive),0.827,-0.0765
C=CC[C@@]1(C(=O)O)N=C(c2ccc(OCCCO)cc2)O[C@@H]1c1ccccc1,0.522,3.13,0.206,0.553,0.63,2.08,1.34,0.19 (inactive),-0.55,0.212
Cc1ccc(S[C@]2(C(=O)NC(C)C)CC(=O)N(Cc3ccccc3C(F)(F)F)[C@@H]2c2ccc(CO)cc2I)cc1,1.01,-0.685,-0.0924,-0.545,-1.67,1.91,1.17,-0.62 (inactive),-0.415,-0.274
CC=CC(O)C1C=CC2C(=O)N(C)C(=O)C2N1N1CCCCC1 (stereo not given),-0.0771,0.326,-0.0231,0.862,1.45,1.85,1.26,1.89 (inactive),0.697,-0.305
COCCCNC(=O)[C@@]1(Sc2ccc(C)cc2)CC(=O)N(C2Cc3ccccc3C2)[C@@H]1c1ccc(CO)cc1I,0.926,-0.247,-0.156,-0.379,-1.02,1.12,-0.447,-0.703 (inactive),-0.926,-0.294
CC(C)N1CC=CC23O[C@@H]4C=CCOC(=O)[C@@H]4[C@H]2C(=O)N(C(C)CO)[C@@H]3C1=O (stereo not given in full),0.377,-1.2,-0.071,-0.536,-1.11,2.17,0.9,0.106 (inactive),-0.508,-0.593
CCOC(=O)[C@H]1C/C=C/C[C@H](C(=O)OCC)C(=O)O[C@H]2[C@@H](OC)O[C@H](CO)[C@@H](OC(=O)Nc3ccc(OC)cc3)[C@@H]2OC1=O,-0.0119,0.753,0.0386,0.803,1.16,0.309,0.94,2.18 (inactive),0.363,0.675
C=CCOC(=O)[C@@H]1[C@H]2C(=O)O[C@H](c3ccccc3)[C@H](c3ccccc3)N2[C@H](c2ccc(OCCOC(=O)[C@H]3C[C@H]4C(=O)N[C@@H](CCCCNC(C)=O)C(=O)N4[C@H]3c3cccc(OCCO)c3)cc2)[C@@]12C(=O)Nc1ccc(I)cc12,-0.0066,0.99,-0.0718,0.404,0.544,0.851,1.28,0.49 (inactive),0.252,0.0479
O=C(NC1CC1)[C@@H]1c2ccccc2C(=O)N(Cc2ccccc2)[C@H]1c1ccc(CO)cc1,0.176,-0.301,-0.0606,0.207,-0.454,1.4,1.4,-2.71 (inactive),0.646,-0.493
O=C(O)[C@H](Cc1ccccc1)n1cc(-c2ccccn2)nn1,-0.158,-0.258,-0.149,0.306,0.377,0.286,1.07,1.24 (inactive),0.321,-0.0672
CN1C(=O)C2C(C1=O)C1C=C(c3ccc(CO)cc3)C2C(c2cccs2)N1Cc1cccc(OC(F)(F)F)c1 (stereo not given),-0.16,0.669,-0.109,0.432,1.25,1.87,1.35,0.785 (inactive),0.875,0.0505
O=C(N1CCCCC1)[C@@]1(Cc2ccccc2)COC(c2ccc(OCCCO)cc2)=N1,0.771,0.81,0.0661,1.1,1.33,1.91,1.25,-2.97 (inactive),0.53,0.347
C=C1C2CC3C(=C4C(CO[C@@H]4[C@H]4CCCN4S(=O)(=O)c4ccccc4[N+](=O)[O-])C4C(=O)N(C)C(=O)C34)CC2C(=O)N1C (stereo not given in full),-0.431,0.315,-0.125,0.36,0.574,1.12,0.0641,0.581 (inactive),0.174,0.0024
O=c1cccc(-c2ccc(C(F)(F)F)cc2)o1,-0.0035,-0.814,-0.045,-0.173,-0.33,-0.289,-0.44,3.27 (inactive),-0.126,-0.0994
